Only some compounds are listed: those with a hit (about 1.9% of all), similar ones and a draw of the others.
bovine MsrA act = activators of bovine methionine sulfoxide reductase A; purified bovine MsrA, absorbance read-out; activation, % at 10.6 µM; 360,000 tested, 0.3% active; in the data active = activation above about 7.5%
PLCb3 inh = PLC-beta3 (human) inhibition, primary screen; AID 720704; Purified PLC-beta3, fluorogenic substrate, fluorescence; Q01970; 370,000 tested, 0.18% active; inhibition, % at 12.2 µM; in the data active = inhibition above about 11%
MsrA inhibitor = inhibits bovine methionine sulfoxide reductase A; inhibition, % at 15.5 µM; AID 651718; 360,000 tested, 0.75% active; purified bovine MsrA, absorbance read-out
PLCg1 inh = PLC-gamma1 (human) inhibition, primary screen. P19174. purified PLC-gamma1, fluorogenic substrate, fluorescence. inhibition, % at 12.2 µM. 370,000 tested, 0.84% active; in the data active = inhibition above about 9.5%
Target sequence (P19174 whole entry, looked up): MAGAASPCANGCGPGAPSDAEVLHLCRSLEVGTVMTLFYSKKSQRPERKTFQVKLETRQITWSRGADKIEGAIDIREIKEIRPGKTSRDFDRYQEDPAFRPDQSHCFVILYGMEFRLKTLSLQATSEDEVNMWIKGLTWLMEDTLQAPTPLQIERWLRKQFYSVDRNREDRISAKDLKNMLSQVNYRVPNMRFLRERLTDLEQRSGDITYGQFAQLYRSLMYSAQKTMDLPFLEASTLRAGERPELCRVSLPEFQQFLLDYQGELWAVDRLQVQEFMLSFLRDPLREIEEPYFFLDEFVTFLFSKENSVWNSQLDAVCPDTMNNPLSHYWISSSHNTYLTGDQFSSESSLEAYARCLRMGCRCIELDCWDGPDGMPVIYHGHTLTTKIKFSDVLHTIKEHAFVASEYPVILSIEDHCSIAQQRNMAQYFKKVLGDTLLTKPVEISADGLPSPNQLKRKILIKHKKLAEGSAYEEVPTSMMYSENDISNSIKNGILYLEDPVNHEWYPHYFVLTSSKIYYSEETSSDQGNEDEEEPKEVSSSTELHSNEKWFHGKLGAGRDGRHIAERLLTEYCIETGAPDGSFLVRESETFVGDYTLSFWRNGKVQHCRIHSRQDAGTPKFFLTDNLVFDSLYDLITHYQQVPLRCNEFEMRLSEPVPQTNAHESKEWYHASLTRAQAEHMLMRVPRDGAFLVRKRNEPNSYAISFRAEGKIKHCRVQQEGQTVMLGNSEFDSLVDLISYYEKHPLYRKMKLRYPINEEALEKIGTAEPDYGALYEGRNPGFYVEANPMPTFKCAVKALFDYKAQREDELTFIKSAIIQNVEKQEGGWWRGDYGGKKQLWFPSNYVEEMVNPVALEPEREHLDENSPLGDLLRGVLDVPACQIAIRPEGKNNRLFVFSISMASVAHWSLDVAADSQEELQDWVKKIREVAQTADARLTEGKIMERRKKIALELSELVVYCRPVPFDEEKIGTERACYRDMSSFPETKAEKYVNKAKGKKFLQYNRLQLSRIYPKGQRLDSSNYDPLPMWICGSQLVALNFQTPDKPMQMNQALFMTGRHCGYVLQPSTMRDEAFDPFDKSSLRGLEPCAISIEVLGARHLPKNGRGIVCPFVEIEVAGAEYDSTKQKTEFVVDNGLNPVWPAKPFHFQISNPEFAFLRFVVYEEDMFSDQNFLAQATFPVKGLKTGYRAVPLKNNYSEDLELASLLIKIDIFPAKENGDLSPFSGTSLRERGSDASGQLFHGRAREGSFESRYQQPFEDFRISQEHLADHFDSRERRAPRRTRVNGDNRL
MsrA conf = bovine MsrA inhibition, confirmed. 2,300 tested, 41% active. shares compounds with MsrA inhibitor. inhibition, % at 15.5 µM. purified bovine MsrA, absorbance read-out;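 note: coupled to thioredoxin reductase with NADPH and selenocystamine and DMSO as substrate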
Of the large screens only hits and unclear results are named; the others gave an inactive call (follow-up assays come after a bar, where shown). Cut-off read from the data, not from the text of the source, unless noted: active = inhibition above about 4.5%; inactive = the rest.

CCOC(=O)C(=O)C1=CN(Cc2ccccc2)C=C(C#N)C1	none
COc1ccc(/C=C/C(=O)O/N=C(\N)c2ccccn2)cc1OC	MsrA inhibitor 4.8 | MsrA conf inactive
COc1cccc(CNC(=O)[C@H]2CCCN2C(=O)[C@H]2CCCN2C(=O)c2ccc(C)cc2)c1	none (no result: bovine MsrA act)
CCC(=O)/C=C1\Sc2ccc(OC)cc2N1CCO	none
CCC(=O)/C=C1\Sc2ccc(OC)cc2N1CC	MsrA inhibitor 5.7 | MsrA conf inactive
O=[N+]([O-])c1cc(Cl)ccc1Nc1ccccc1	none (no result: PLCb3 inh, MsrA inhibitor, PLCg1 inh)
COC(=O)c1ccccc1S(=O)(=O)NC(=O)[C@H]1O[C@@H](n2ccc(=O)[nH]c2=O)[C@H](O)[C@@H]1O	none (no result: bovine MsrA act)
O=C(CN1C(=O)S/C(=C\c2ccccc2)C1=O)NNC(=O)c1ccccc1O	none
CN/C=C1\C(=O)C(C)(C)Oc2ccc3ccc(=O)oc3c21	MsrA inhibitor 5.4 | MsrA conf inactive
COc1cc(/C=C2\NC(=O)NC2=O)cc(Br)c1OC	none
CN=C1NC(=O)/C(=C\c2cc(C)n(-c3ccccc3F)c2C)S1	none (no result: bovine MsrA act, MsrA inhibitor)
O=C(COc1ccc(/C=N/NS(=O)(=O)c2ccccc2)cc1)NCc1ccccc1	none
CC(C)CNS(=O)(=O)CC1NCc2ccccc21 (stereo unspecified)	none (no result: bovine MsrA act, MsrA inhibitor)
CCN(CCNC(=O)c1ccc(CSc2nc3ccncc3[nH]2)cc1)c1ccccc1	none
CC1Cc2[nH]c(=S)[nH]c(=O)c2C(c2ccc(F)cc2)O1 (stereo unspecified)	none
Cc1c(C(=O)N/N=C/c2ccc(N3CCOCC3)cc2)nc2ccccn12	MsrA inhibitor 5.7 | MsrA conf 5.8
NC(COCc1ccccc1)c1csc(Nc2cc(NCCCO)ncn2)n1 (stereo unspecified)	none
Clc1ccccc1-c1ccc(/C=N/n2cnnc2)o1	MsrA inhibitor 5.7 | MsrA conf 5.5
CCn1c(-c2csc(-c3ccccc3)n2)n[nH]c1=S	none
CCCn1c(N)c(C(=O)CSc2nc3ccccc3c(=O)n2Cc2ccccc2)c(=O)[nH]c1=O	none
COc1ccc(C2CC(=O)C(c3ccc([N+](=O)[O-])cc3)=CN2Cc2ccccc2)cc1 (stereo unspecified)	none (no result: bovine MsrA act)
O=C(O)c1cc(O)c2c(c1)C(=O)c1cccc(O)c1C2=O	MsrA inhibitor 4.7 | MsrA conf 17
O=C(O)c1ccc(/C=N/Nc2ccc(F)cc2F)cc1	MsrA inhibitor 5.6 | MsrA conf inactive
Cc1nnc(Nc2ccccn2)c2ccccc12	MsrA inhibitor 5.5 | MsrA conf inactive
COc1cc(/C=N\NC(=O)c2sc(N)nc2C)cc(OC)c1OC	MsrA inhibitor 7.0 | MsrA conf 5.2
CSc1ccc(CN2CCC2(C)C(=O)Nc2cccc(Oc3ccccc3)c2)cc1 (stereo unspecified)	none
CN(C)/C=N/c1ncc(C(=O)c2ccccc2)s1	MsrA inhibitor 5.6 | MsrA conf 4.7
O=C(O)c1cccc(NC2=C(N3CCOCC3)C(=O)c3ccccc3C2=O)c1	none
CC(C)(C)OC(=O)[C@H](Cc1ccccc1)NC(=O)c1nc[nH]c1C(=O)NCc1ccccc1	none
COc1cc(/C=N/NC(=O)C(Cc2c[nH]c3ccccc23)NC(=O)OCc2ccccc2)cc([N+](=O)[O-])c1O (stereo unspecified)	MsrA inhibitor 5.8, PLCg1 inh 11 | MsrA conf 5.2
Fc1ccccc1C1CC(c2ccco2)=Nc2ccccc2S1 (stereo unspecified)	MsrA inhibitor 4.9 | MsrA conf inactive
COc1ccc(/C=C/C(=O)NCc2ccc3c(c2)OCO3)cc1OC	none
CCOC(=O)c1nnsc1Nc1ccc(C)c(C)c1	MsrA inhibitor 8.2 | MsrA conf 7.0
CC(=O)c1ccc(S(=O)(=O)N2CCCc3ccccc32)cc1	none
NC(CSS(=O)(=O)O)=NCCC12CC3CC(CC(O)(C3)C1)C2	MsrA inhibitor 7.5 | MsrA conf inactive
COc1cc(/C=C2\NC(=S)NC2=O)ccc1OCc1cccc(C(=O)O)c1	MsrA inhibitor 5.4 | MsrA conf inactive
CSc1nc2sc3c(c2c2nnnn12)CCCC3	MsrA inhibitor 12 | MsrA conf 17
O=C(Nc1ccc(C(=O)O)cc1)/C(=C\c1ccc2c(c1)OCO2)NC(=O)c1ccco1	MsrA inhibitor 7.4 | MsrA conf 5.0
COc1cc(/C=C/C(=O)NC(=O)c2ccccc2O)ccc1O	MsrA inhibitor 5.6 | MsrA conf inactive
CN(C)c1ccc(C(=O)c2ccccc2C(=O)O)c(O)c1	MsrA inhibitor 6.4 | MsrA conf 5.8
O=[N+]([O-])c1ccccc1NC(=S)N/N=C/c1ccc(O)c(O)c1	MsrA inhibitor 5.9 | MsrA conf 7.3
CN(C)c1cccc(N=C2C=C(N3CCOCC3)CC(C)(C)C2)c1	none
CCCCCCCCNS(=O)(=O)CC1NCc2ccc(C)cc21 (stereo unspecified)	none (no result: bovine MsrA act, MsrA inhibitor)
COc1ccccc1-n1c(SCC(=O)O)nc2c(sc(=S)n2-c2ccc(C)c(C)c2)c1=O	none
Cc1cc(C)nc(Nc2ncc(O)n2-c2ccc(C)c(Cl)c2)n1	MsrA inhibitor 9.1 | MsrA conf 5.4
Cc1oc2cc(O)ccc2c(=O)c1N1C(=O)c2ccccc2C1=O	none
CC(=O)c1ccc(N2CCN(S(=O)(=O)c3c(C(=O)N4CCCC4)c(C)n(C)c3C)CC2)cc1	MsrA inhibitor 5.1 | MsrA conf inactive
CC(=O)Nc1ccc(NC(=O)C2CCCCN2S(=O)(=O)c2ccc(C(C)(C)C)cc2)cc1 (stereo unspecified)	none
CCCn1cnc2c(Sc3c([N+](=O)[O-])ncn3C)nc(N)nc21	none
Cc1nc(N)sc1C(=O)N/N=C/c1ccccc1[N+](=O)[O-]	none
O=C1N=C(N2CCOCC2)S/C1=C/c1cccs1	MsrA inhibitor 5.4 | MsrA conf 5.4
Cc1cc(=O)[nH]c(N/N=C/c2ccc(N(C)C)cc2)n1	MsrA inhibitor 7.6 | MsrA conf 6.2
CC(C)(C)c1ccc(OC(=O)c2ccc3nsnc3c2)cc1	none
COc1ccc(CN(CC(O)COCc2ccccc2)S(=O)(=O)c2ccccc2Br)cc1 (stereo unspecified)	none
COc1cccc(/C=C2\SC(N3CCC(C)CC3)=NC2=O)c1OC	MsrA inhibitor 5.9 | MsrA conf inactive
COc1ccc(Nc2cc3n(c(=O)n2)CCc2cc(OC)c(OC)cc2-3)c(C)c1	MsrA inhibitor 4.9 | MsrA conf inactive
COc1ccccc1CNc1nc2cc(-c3ccsc3)sc2c(=O)n1C	none
COc1cc2c(cc1OC)-c1cc(Nc3ccc(C(=O)O)cc3)nc(=O)n1CC2	none
COc1ccc(CC(=O)N/N=C/C=C/c2ccc3c(c2)OCO3)cc1OC	MsrA inhibitor 5.9 | MsrA conf inactive
CC(C)Cn1cc(C(=O)NCCCN2CCCC2=O)c2c3ccccc3n(C)c2c1=O	MsrA inhibitor 4.9 | MsrA conf inactive
NS(=O)(=O)c1ccc(Nc2ccccc2)c([N+](=O)[O-])c1	MsrA inhibitor 4.9 | MsrA conf inactive
CCNc1nc(NCC)nc(N/N=C/c2ccc(O)c(O)c2)n1	none
Cc1ccc(C(=O)N/C(=C\C=C\c2ccccc2)C(=O)NCc2ccco2)cc1	none
